# Measured values reported in publication PMC7862700, “An all-to-all approach to the identification of sequence-specific readers for epigenetic DNA modifications on cytosine”.
# Experiments:
# Assay in all cases: DAPPL (digital affinity profiling via proximity ligation, sequencing); 10 mM Tris-HCl pH 7.5, 50 mM NaCl, 1 mM DTT, 4% glycerol, room temperature, 30 min; GST-TFs on glutathione beads, 16-mer random dsDNA library, 0.1% formaldehyde crosslink after washing; high values mean tight binding
# Details in all cases: protein: recombinant; tags: N-terminal GST; dsDNA, one strand shown
# FLI1 = molecular target: T1, FLI1 (Homo sapiens, UniProt Q01543 1-452)
# T1 sequence: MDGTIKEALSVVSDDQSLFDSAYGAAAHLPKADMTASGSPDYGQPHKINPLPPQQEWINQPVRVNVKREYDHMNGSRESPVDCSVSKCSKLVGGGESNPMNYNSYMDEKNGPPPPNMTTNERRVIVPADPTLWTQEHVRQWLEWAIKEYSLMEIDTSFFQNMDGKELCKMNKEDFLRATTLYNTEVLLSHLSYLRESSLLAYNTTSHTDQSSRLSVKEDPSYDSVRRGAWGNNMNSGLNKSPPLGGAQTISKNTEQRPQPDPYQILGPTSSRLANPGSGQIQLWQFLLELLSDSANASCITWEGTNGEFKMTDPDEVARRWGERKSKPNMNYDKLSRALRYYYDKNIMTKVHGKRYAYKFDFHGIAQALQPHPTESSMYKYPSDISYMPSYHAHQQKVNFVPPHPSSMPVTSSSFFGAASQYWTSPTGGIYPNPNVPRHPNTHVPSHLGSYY
# Procedure, shortened: (§1)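 Human transcription factors fused to GST were expressed in yeast, captured on glutathione beads, given DNA barcodes and pooled with a GST-only negative control. Pools were incubated with 200 nmole of a 16-mer random double-stranded DNA library in Tris/NaCl/DTT/glycerol buffer at room temperature for 30 min. They were then washed, crosslinked with 0.1% formaldehyde, proximity-ligated (BsaI/T4 ligase, 1 h, 37 °C), PCR-amplified and sequenced on an Illumina NextSeq500. Binding signal is each 6-mer's read frequency for a factor divided by its frequency for the GST control.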
# GABPA = molecular target: T2, GABPA (Homo sapiens, UniProt Q06546 1-454)
# T2 sequence: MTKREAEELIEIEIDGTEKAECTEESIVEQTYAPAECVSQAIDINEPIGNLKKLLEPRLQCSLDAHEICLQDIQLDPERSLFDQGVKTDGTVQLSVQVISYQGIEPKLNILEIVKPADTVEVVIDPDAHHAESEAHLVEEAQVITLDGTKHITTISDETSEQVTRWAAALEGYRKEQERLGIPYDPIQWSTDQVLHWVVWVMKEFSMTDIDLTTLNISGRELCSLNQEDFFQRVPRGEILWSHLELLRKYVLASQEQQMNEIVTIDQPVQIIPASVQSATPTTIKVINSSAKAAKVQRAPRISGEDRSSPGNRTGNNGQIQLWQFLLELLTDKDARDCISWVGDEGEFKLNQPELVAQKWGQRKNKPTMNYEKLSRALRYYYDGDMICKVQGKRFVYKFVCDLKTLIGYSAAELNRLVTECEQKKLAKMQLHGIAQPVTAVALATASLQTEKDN
# Procedure, shortened: as §1
# ERG = molecular target: T3, ERG (Homo sapiens, UniProt P11308 1-479)
# T3 sequence: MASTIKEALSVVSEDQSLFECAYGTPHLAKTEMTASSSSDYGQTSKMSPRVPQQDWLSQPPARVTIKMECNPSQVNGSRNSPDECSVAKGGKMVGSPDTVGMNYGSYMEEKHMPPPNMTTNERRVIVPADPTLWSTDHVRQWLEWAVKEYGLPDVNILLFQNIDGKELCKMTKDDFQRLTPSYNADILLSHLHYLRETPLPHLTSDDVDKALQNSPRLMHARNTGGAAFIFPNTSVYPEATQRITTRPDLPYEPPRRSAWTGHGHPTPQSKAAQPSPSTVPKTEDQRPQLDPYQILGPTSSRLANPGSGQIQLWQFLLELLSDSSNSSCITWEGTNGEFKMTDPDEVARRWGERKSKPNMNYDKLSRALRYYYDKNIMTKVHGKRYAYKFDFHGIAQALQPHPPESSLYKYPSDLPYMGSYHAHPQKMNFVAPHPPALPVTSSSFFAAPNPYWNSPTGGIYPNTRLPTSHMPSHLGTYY
# Procedure, shortened: as §1
# EHF = molecular target: T4, EHF (Homo sapiens, UniProt Q9NZC4 1-300)
# T4 sequence: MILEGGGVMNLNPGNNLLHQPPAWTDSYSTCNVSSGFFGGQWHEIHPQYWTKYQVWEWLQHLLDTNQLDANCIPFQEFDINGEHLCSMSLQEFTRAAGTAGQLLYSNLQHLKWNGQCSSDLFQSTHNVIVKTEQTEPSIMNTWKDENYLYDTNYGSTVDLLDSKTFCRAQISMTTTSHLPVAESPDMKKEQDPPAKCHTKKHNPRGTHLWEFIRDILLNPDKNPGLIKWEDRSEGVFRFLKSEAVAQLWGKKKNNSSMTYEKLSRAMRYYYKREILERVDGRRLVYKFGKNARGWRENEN
# Procedure, shortened: as §1
# SPIB = SPIB (Homo sapiens, UniProt Q01892 1-262)
# Procedure, shortened: as §1
# ELK3 = molecular target: T5, ELK3 (Homo sapiens, UniProt P41970 1-407)
# T5 sequence: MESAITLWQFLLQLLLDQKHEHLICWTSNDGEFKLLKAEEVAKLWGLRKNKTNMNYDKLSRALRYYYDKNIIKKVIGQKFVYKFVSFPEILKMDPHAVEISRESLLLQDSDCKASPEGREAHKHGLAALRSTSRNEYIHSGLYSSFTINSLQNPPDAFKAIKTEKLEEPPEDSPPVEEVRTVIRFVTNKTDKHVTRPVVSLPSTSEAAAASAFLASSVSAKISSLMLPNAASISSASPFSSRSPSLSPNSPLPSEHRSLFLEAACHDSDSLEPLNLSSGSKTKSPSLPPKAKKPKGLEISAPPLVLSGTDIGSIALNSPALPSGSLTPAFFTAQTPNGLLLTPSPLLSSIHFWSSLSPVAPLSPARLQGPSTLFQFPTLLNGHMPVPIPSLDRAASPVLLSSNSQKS
# Procedure, shortened: as §1
# SPIC = molecular target: T6, SPIC (Homo sapiens, UniProt Q8N5J4 1-248)
# T6 sequence: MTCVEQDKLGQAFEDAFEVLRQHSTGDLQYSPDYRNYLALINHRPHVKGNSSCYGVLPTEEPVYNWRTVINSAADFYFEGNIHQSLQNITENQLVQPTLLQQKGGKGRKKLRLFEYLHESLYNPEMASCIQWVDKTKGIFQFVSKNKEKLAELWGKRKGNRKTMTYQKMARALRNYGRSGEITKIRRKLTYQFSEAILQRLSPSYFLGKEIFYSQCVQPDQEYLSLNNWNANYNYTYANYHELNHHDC
# Procedure, shortened: as §1
# ELF4 = ELF4 (Homo sapiens, UniProt Q99607 1-663)
# Procedure, shortened: as §1
# ELK4 = molecular target: T7, ELK4 (Homo sapiens, UniProt P28324-2 1-405)
# T7 sequence: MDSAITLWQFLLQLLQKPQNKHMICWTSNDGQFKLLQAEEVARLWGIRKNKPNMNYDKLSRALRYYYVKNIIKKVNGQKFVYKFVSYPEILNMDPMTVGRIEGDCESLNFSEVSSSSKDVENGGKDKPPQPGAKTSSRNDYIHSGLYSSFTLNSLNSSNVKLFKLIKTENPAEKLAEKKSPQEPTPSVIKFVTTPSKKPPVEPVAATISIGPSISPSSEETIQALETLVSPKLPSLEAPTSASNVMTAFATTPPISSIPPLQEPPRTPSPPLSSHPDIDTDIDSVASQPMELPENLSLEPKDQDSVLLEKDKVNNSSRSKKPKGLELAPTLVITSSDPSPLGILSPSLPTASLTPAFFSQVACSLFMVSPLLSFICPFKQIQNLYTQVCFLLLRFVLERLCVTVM
# Procedure, shortened: as §1
# ERF = molecular target: T8, ERF (Homo sapiens, UniProt P50548 1-548)
# T8 sequence: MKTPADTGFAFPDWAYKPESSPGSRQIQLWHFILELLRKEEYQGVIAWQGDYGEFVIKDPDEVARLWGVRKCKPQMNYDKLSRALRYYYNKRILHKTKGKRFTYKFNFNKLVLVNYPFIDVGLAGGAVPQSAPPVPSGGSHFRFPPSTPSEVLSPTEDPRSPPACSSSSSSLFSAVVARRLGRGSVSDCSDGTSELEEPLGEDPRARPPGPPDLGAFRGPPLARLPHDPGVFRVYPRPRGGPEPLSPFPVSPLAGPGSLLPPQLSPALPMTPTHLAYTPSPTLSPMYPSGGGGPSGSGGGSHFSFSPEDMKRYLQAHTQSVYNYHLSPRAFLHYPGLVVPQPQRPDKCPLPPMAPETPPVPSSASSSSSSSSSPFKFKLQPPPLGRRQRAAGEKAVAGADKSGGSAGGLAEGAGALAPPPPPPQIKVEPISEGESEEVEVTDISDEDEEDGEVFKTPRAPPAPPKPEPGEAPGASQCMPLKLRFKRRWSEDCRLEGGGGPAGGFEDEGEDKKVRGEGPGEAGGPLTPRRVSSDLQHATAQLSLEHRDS
# Procedure, shortened: as §1
# ETV3L = molecular target: T9, ETV3L (Homo sapiens, UniProt Q6ZN32 1-361)
# T9 sequence: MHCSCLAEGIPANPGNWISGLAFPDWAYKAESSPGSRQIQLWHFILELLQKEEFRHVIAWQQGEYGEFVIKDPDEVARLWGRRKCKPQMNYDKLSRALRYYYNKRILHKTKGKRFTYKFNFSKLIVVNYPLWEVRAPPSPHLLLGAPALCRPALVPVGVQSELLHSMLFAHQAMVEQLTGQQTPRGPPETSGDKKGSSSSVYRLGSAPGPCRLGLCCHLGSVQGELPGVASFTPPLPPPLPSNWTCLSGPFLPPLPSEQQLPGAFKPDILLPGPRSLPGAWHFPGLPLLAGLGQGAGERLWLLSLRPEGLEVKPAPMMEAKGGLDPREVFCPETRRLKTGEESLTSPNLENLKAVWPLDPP
# Procedure, shortened: as §1
# ETS2 = molecular target: T10, ETS2 (Homo sapiens, UniProt P15036 1-469)
# T10 sequence: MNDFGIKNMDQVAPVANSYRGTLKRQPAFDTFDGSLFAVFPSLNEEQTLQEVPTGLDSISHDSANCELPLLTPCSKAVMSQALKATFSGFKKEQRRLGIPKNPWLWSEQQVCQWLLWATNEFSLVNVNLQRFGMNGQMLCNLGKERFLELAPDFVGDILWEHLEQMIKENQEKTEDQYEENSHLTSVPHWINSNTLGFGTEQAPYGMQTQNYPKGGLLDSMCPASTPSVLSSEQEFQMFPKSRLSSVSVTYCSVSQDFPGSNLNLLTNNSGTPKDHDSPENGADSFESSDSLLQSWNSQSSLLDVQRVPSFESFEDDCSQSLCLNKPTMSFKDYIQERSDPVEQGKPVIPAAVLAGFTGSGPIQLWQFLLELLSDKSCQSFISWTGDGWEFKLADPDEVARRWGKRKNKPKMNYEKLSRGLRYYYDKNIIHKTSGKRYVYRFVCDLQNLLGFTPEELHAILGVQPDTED
# Procedure, shortened: as §1
# ETV7 = molecular target: T11, ETV7 (Homo sapiens, UniProt Q9Y603 1-341)
# T11 sequence: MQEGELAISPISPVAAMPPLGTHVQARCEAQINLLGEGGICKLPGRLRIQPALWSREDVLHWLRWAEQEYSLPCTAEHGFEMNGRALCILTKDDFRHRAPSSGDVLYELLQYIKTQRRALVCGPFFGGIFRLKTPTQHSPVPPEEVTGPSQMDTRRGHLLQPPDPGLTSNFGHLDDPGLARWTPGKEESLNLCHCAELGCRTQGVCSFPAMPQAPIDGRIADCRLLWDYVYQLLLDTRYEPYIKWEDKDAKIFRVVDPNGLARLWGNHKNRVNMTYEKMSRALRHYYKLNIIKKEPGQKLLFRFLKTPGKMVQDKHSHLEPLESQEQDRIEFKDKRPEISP
# Procedure, shortened: as §1
# ETV6 = ETV6 (Homo sapiens, UniProt P41212 1-452)
# Procedure, shortened: as §1
# ELF4, sequence (Q99607 whole entry): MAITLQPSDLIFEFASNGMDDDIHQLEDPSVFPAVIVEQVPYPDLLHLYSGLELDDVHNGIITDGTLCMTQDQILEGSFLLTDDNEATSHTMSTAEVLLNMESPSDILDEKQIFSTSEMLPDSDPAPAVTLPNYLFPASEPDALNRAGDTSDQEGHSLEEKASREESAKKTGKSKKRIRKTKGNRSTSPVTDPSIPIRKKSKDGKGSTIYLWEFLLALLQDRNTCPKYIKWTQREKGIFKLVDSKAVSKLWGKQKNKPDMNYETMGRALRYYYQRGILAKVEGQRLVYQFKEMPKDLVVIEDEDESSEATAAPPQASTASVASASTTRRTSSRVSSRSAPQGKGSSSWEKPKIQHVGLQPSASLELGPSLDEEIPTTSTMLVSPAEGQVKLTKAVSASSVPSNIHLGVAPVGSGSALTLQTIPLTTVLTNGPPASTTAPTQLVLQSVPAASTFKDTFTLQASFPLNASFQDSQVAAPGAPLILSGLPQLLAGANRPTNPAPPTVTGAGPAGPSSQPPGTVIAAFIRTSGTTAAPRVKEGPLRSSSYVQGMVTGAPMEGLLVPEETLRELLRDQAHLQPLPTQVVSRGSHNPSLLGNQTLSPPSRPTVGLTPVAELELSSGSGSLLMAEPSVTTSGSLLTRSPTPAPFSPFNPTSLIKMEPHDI
# SPIB, sequence (Q01892 whole entry): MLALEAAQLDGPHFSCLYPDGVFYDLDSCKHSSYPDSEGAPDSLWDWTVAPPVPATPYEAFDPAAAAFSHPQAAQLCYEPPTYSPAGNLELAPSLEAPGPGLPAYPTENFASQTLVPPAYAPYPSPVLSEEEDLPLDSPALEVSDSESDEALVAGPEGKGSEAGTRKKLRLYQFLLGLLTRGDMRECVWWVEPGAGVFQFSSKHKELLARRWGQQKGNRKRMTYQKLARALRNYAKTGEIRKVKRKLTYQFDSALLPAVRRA
# ETV6, sequence (P41212 whole entry): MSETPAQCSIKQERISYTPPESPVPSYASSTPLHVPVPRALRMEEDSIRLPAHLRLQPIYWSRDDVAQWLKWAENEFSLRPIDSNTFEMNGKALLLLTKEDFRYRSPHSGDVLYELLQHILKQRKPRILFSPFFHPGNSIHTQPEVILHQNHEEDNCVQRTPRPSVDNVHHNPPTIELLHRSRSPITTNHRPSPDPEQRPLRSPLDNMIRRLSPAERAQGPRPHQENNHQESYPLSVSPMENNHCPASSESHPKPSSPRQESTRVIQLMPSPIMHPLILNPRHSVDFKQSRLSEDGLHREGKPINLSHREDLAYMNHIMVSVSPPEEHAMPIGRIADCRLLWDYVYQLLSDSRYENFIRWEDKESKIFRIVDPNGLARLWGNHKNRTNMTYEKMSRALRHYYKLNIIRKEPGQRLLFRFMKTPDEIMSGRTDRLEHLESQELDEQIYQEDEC
sequence,measurement,setting,value
GGTAAC,binding signal,FLI1,"1.1 fold enrichment (6-mer frequency, TF over GST control)"
same,binding signal,GABPA,"1.03 fold enrichment (6-mer frequency, TF over GST control)"
same,binding signal,ERG,"1.01 fold enrichment (6-mer frequency, TF over GST control)"
same,binding signal,EHF,"1.09 fold enrichment (6-mer frequency, TF over GST control)"
same,binding signal,SPIB,"1.02 fold enrichment (6-mer frequency, TF over GST control)"
same,binding signal,ELK3,"1 fold enrichment (6-mer frequency, TF over GST control)"
same,binding signal,SPIC,"1.03 fold enrichment (6-mer frequency, TF over GST control)"
same,binding signal,ELF4,"1.01 fold enrichment (6-mer frequency, TF over GST control)"
same,binding signal,ELK4,"1.03 fold enrichment (6-mer frequency, TF over GST control)"
same,binding signal,ERF,"1 fold enrichment (6-mer frequency, TF over GST control)"
same,binding signal,ETV3L,"1 fold enrichment (6-mer frequency, TF over GST control)"
same,binding signal,ETS2,"1.02 fold enrichment (6-mer frequency, TF over GST control)"
same,binding signal,ETV7,"1.05 fold enrichment (6-mer frequency, TF over GST control)"
same,binding signal,ETV6,"1.04 fold enrichment (6-mer frequency, TF over GST control)"
